In the supplement of paper PMC3545927:
This is one part of the list. No count for the full screen is at hand.

Target: furin, P09958
Assay: furin cleavage Z-score vs untreated control; higher = more cleavage, active = 3.5 or more, inactive = 1 or less, 8 variable residues between constant flanks
In short: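 Purified furin digested bead-held 8-mer peptide–cDNA fusions at 1:10 enzyme:substrate in 0.01 ml of 50 mM HEPES pH 7.5 with CaCl2 and NaCl for 7.5, 15 or 30 min. The cleavage Z-score compares sequencing counts of released DNA with furin-free reactions on a log scale, with lowess adjustment and median absolute deviation scaling.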

furin, P09958, sequence (P09958 whole entry): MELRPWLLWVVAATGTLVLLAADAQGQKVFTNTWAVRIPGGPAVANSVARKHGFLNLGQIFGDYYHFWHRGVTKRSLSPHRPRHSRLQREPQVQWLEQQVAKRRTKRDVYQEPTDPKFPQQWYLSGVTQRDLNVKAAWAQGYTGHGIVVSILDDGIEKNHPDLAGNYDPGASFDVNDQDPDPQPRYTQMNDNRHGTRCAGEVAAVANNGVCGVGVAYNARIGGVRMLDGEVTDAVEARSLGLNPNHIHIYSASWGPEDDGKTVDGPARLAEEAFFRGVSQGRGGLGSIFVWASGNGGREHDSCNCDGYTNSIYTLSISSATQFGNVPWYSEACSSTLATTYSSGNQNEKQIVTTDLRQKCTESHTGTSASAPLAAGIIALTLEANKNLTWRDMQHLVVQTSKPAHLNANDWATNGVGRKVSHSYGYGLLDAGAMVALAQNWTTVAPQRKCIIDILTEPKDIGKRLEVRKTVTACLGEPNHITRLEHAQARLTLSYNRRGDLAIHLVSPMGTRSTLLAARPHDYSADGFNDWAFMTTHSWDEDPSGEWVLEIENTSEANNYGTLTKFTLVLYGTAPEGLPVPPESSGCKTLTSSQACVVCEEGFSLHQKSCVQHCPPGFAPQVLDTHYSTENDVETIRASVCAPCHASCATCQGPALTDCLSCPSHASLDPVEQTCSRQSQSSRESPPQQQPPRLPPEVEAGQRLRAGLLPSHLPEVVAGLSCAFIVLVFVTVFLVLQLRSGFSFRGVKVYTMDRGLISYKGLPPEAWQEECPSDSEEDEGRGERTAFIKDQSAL

| Sequence | furin cleavage Z-score (7.5 min) | furin cleavage Z-score (15 min) | furin cleavage Z-score (30 min) |
| --- | --- | --- | --- |
| CAQCTTPCSGAGNASASA [HC1962] | -0.946 (inactive) | 0.921 (inactive) | -0.234 (inactive) |
| CAYCTTPCSGAGNASASA [HC1949] | -0.657 (inactive) | -1.14 (inactive) | -0.156 (inactive) |
| CASEECSQHLAGNASASA [HC1677] | 1.1 | 1.14 | 0.289 (inactive) |
| CACSFTTLPAAGNASASA [HC499] | -0.00686 (inactive) | 0.0583 (inactive) | 0.931 (inactive) |
| CAGPLWILQAAGNASASA [HC609] | 1.21 | -0.216 (inactive) | 0.172 (inactive) |
| CAVRSRMRRAAGNASASA [FS-1500] | 11 (active) | 10.2 (active) | 8.12 (active) |
| CAVPSRQSRAAGNASASA [FS-207] | 7.32 (active) | 8.36 (active) | 8.3 (active) |
| CAPSFRDRRAAGNASASA [FS-1244] | 9.04 (active) | 11.1 (active) | 9 (active) |
| CALPSRQKKAAGNASASA [FS-1365] | 0.168 (inactive) | 0.828 (inactive) | 1.92 |
| CAVRSRHLRAAGNASASA [FS-632] | 9.71 (active) | 9.82 (active) | 8.62 (active) |
| CAMEEISQHLAGNASASA [HC5] | 1.45 | 0.702 (inactive) | -0.262 (inactive) |
| CAHLHAPTGSAGNASASA [HC774] | -0.0824 (inactive) | 0.739 (inactive) | 0.623 (inactive) |
| CAPQDVKFPGAGNASASA [HC170] | 0.0199 (inactive) | -1.23 (inactive) | 0.673 (inactive) |
| CAVEGEVQIVAGNASASA [HC688] | -0.863 (inactive) | -0.579 (inactive) | -0.88 (inactive) |
| CARSLRSWLIAGNASASA [FS-1974] | 0.545 (inactive) | 0.463 (inactive) | 0.528 (inactive) |
| CALHRRQKRIAGNASASA [FS-821] | 9.03 (active) | 10.1 (active) | 10.5 (active) |
| CASITRMKRIAGNASASA [FS-719] | 6.03 (active) | 8.1 (active) | 7.63 (active) |
| CAMSTRKARIAGNASASA [FS-277] | 1.25 | 1.83 | -0.362 (inactive) |
| CASIARQKRIAGNASASA [FS-562] | 4.19 (active) | 2.74 | 5.27 (active) |
| CAERLRQKRIAGNASASA [FS-1194] | 4.13 (active) | 5.45 (active) | 4.4 (active) |
| CAHQWISSECAGNASASA [HC1141] | -0.592 (inactive) | -1.1 (inactive) | 0.453 (inactive) |
| CAKWEYVVLLAGNASASA [HC518] | 0.0863 (inactive) | -1.74 (inactive) | -0.726 (inactive) |
| CAVPRRSKRIAGNASASA [FS-513] | 6.01 (active) | 7.79 (active) | 6.97 (active) |
| CADDERSKRIAGNASASA [FS-221] | 0.272 (inactive) | 0.273 (inactive) | -0.987 (inactive) |

| Sequence | furin cleavage Z-score (7.5 min) | furin cleavage Z-score (15 min) | furin cleavage Z-score (30 min) |
| --- | --- | --- | --- |
| CAANRRMKRIAGNASASA [FS-750] | 7.06 (active) | 9.01 (active) | 7.77 (active) |
| CAFPMRSKKIAGNASASA [FS-771] | -1.66 (inactive) | 0.142 (inactive) | -0.16 (inactive) |
| CALVVRGPPGAGNASASA [FS-1846] | -0.565 (inactive) | -0.565 (inactive) | -0.843 (inactive) |
| CASLERLRRGAGNASASA [FS-296] | 0.592 (inactive) | 0.0398 (inactive) | 0.764 (inactive) |
| CASHHRHRRGAGNASASA [FS-1410] | 9.65 (active) | 10.8 (active) | 9.31 (active) |
| CAHHHRHRRAAGNASASA [FS-1006] | 9.03 (active) | 6.62 (active) | 5.92 (active) |
| CALRAWRHRAAGNASASA [HC1619] | 2.05 | 0.378 (inactive) | 0.854 (inactive) |
| CAHHHRHHRAAGNASASA [FS-1336] | 2.38 | 2.68 | 3.58 (active) |
| CAMKECSQHLAGNASASA [HC1694] | -0.048 (inactive) | -0.457 (inactive) | -0.785 (inactive) |
| CATTPCSNSWAGNASASA [HC1901] | 0.617 (inactive) | 0.249 (inactive) | 1.55 |
| CAEKKRKFIKAGNASASA [FS-2119] | -0.691 (inactive) | -0.493 (inactive) | -0.629 (inactive) |
| CARQKREWIKAGNASASA [FS-2752] | 4.32 (active) | 5.62 (active) | 9.03 (active) |
| CARQKREWVKAGNASASA [FS-2753] | 3.59 (active) | 6.92 (active) | 8.88 (active) |
| CAMEECWQHLAGNASASA [HC27] | 1.1 | 1.46 | 0.479 (inactive) |
| CAYSPGEINRAGNASASA [HC1609] | -1.45 (inactive) | 1.01 | -0.452 (inactive) |
| CAEVDCHRPSAGNASASA [HC2351] | 0.842 (inactive) | 0.436 (inactive) | 0.244 (inactive) |
| CARATRKTSEAGNASASA [HC184] | -0.121 (inactive) | -1.01 (inactive) | -1.25 (inactive) |
| CATGLIHLHQAGNASASA [HC504] | 0.174 (inactive) | 0.0378 (inactive) | -0.549 (inactive) |
| CARKKKSISLAGNASASA [FS-1855] | 0.218 (inactive) | 1.42 | 3.47 |
| CARPSRSISLAGNASASA [FS-3027] | 3.14 | 4.81 (active) | 5.36 (active) |
| CARISRSISEAGNASASA [FS-2033] | 7.46 (active) | 8.18 (active) | 7.34 (active) |
| CARISRSLHQAGNASASA [FS-3190] | 6.79 (active) | 8.81 (active) | 8.11 (active) |
| CARPSRSGGRAGNASASA [FS-2287] | -1.07 (inactive) | -0.551 (inactive) | -0.606 (inactive) |
| CAQGSRSLTPAGNASASA [HC718] | 0.532 (inactive) | -0.507 (inactive) | 0.396 (inactive) |
